Results reported in PubChem BioAssay (NCATS).
Inconclusive results are not listed. Activity calls are given as the source filed them. Unless noted, calls come from the whole dose curve; as a rule, active = well fitted cell-killing curve with a large enough effect; inconclusive = small, poorly fitted or top-dose-only effect, or effect the other way; inactive = no such curve, though single readings can be large or run the other way.

Columns and labels:
[1] = Quantitative High-Throughput drug screen in 47 multiple myeloma cell lines against the NCATS MIPE library collection: VP6_DJ cell viability assay (AID 1919867); note: nearly all actives have a fitted effect of over 40% in size
Method in brief: (§1)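 Plated at 500 cells per well, myeloma lines received MIPE 4.0 compounds by pin tool. Following 48 h culture at 37 °C, CellTiter-Glo luminescence gave viability relative to DMSO and media-only controls.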

[2] = Quantitative High-Throughput drug screen in 47 multiple myeloma cell lines against the NCATS MIPE library collection: UTMC2_PLB cell viability assay (AID 1919868); conditions: CellTiter-Glo ATP luminescence, 48 h; viability (% of DMSO control): at 45.8 µM (top of the series) unless noted; note: nearly all actives have a fitted effect of over 55% in size
Method in brief: as §1

[3] = Quantitative High-Throughput drug screen in 47 multiple myeloma cell lines against the NCATS MIPE library collection: PE2_PLB cell viability assay (AID 1919869); note: nearly all actives have a fitted effect of over 35% in size
Method in brief: as §1

[4] = Quantitative High-Throughput drug screen in 47 multiple myeloma cell lines against the NCATS MIPE library collection: PCM6_Riken cell viability assay (AID 1919870); note: nearly all actives have a fitted effect of over 30% in size
Method in brief: as §1

[5] = Quantitative High-Throughput drug screen in 47 multiple myeloma cell lines against the NCATS MIPE library collection: RPMI8226_ATCC cell viability assay (AID 1919871); note: nearly all actives have a fitted effect of over 30% in size
Method in brief: as §1

[6] = Quantitative High-Throughput drug screen in 47 multiple myeloma cell lines against the NCATS MIPE library collection: OPM2_DSMZ cell viability assay (AID 1919872); note: nearly all actives have a fitted effect of over 30% in size
Method in brief: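 Steps: seed 500 cells per well; pin-transfer MIPE 4.0 library; incubate 48 h at 37C, 5% CO2, humidified; add CellTiter-Glo, 5 min room temperature; read luminescence.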

[7] = Quantitative High-Throughput drug screen in 47 multiple myeloma cell lines against the NCATS MIPE library collection: KMS11_JCRBsus cell viability assay (AID 1919873); note: nearly all actives have a fitted effect of over 50% in size
Method in brief: as §1

[8] = Quantitative High-Throughput drug screen in 47 multiple myeloma cell lines against the NCATS MIPE library collection: KMS28BM_JCRB cell viability assay (AID 1919874); note: nearly all actives have a fitted effect of over 35% in size
Method in brief: as §1

[9] = qHTS drug screen for cell cycle checkpoint inhibitors in PARPi-resistant BRCA-mutant ovarian cancer cell lines. (AID 1963452; calls by dose curve); conditions: PEO1/OlaR viability, CellTiter-Glo luminescence, 96 h; for Z-AUC: stronger effect = lower value
Method in brief: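 PEO1, PEO4 and PEO1/OlaR ovarian cancer cells, 600 per well, exposed 96 h at 37C to a dilution series. Viability read by CellTiter-Glo luminescence, normalized to DMSO and empty wells; activity summarized as Z-AUC.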

[10] = qHTS for identification of novel therapeutic agents for treatment of microphthalmiaassociated transcription factor (MiT) renal cell carcinoma (RCC) (AID 1963991; calls by dose curve); conditions: CellTiter-Glo, 48 h; for z-score: stronger effect = lower value
Method in brief: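 Three TFE3-fusion RCC lines (UOK109, UOK124, UOK145), 500 cells/well in complete medium, were treated with MIPE 4.0 compounds for 48 hours at 37 C. Viability was by CellTiter-Glo luminescence, normalized to DMSO (100%) and empty wells (0%); curves fitted over 11 concentrations.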

[11] = measured here: PEO1 parental Z-AUC
Potency is the fitted concentration of half-maximal effect.

CC1(C)OC2=C(C(=O)c3ccccc3C2=O)[C@H](NCc2ccccc2)[C@H]1O
active: Potency [1] 3320 nM | Potency [2] 2350 nM | Potency [3] 3320 nM | Potency [4] 2350 nM | Potency [5] 8330 nM | Potency [6] 8330 nM | Potency [7] 3720 nM | Potency [8] 2960 nM

CC1(O)CC(c2nc(-c3ccc4ccc(-c5ccccc5)nc4c3)c3c(N)nccn23)C1 (configuration not stated)
active: Potency [1] 166 nM | Potency [2] 166 nM | Potency [3] 1660 nM | Potency [4] 14800 nM | Potency [5] 235 nM | Potency [6] 18700 nM | Potency [7] 187 nM | Potency [8] 148 nM
inactive: Z-AUC [9] -2.04
-1.72: Z-AUC ([9]; measured here: PEO4 Z-AUC)
-0.993: Z-AUC [9, 11]

Cc1[nH]nc2ccc(-c3cncc(OC[C@@H](N)Cc4ccccc4)c3)cc12
inactive: Z-AUC [9] -1.08
-1.81: Z-AUC ([9]; measured here: PEO4 Z-AUC)
active: Potency [1] 833 nM | Potency [2] 590 nM | Potency [3] 1180 nM | Potency [4] 526 nM | Potency [5] 5900 nM | Potency [6] 9350 nM | Potency [7] 1180 nM | Potency [8] 296 nM
-1.59: Z-AUC [9, 11]

CC(C)=CCCC(C)=CCCC(C)=CCSc1ccccc1C(=O)O
active: Potency [1] 1870 nM | Potency [2] 1180 nM | Potency [3] 2350 nM | Potency [4] 6620 nM | Potency [5] 418 nM | Potency [6] 4180 nM | Potency [7] 209 nM | Potency [8] 5900 nM

CCn1cc(-c2ccnc3[nH]c(-c4cccc(CN(C)C)c4)cc23)c(-c2ccc(NC(=O)N(C)C)cc2)n1
-1.88: Z-AUC ([9]; measured here: PEO4 Z-AUC)
active: Potency [1] 1480 nM | Potency [2] 743 nM | Potency [3] 11800 nM | Potency [4] 9350 nM | Potency [5] 14800 nM | Potency [6] 11800 nM | Potency [7] 833 nM | Potency [8] 6620 nM | Potency [9] 2450 nM
-1.7: Z-AUC [9, 11]

CN1CCN(Cc2ccc(NC(=O)Nc3ccc(Oc4cc(NC(=O)C5CC5)ncn4)cc3)cc2C(F)(F)F)CC1
active: Potency [1] 93.5 nM | Potency [2] 132 nM | Potency [3] 148 nM | Potency [4] 105 nM | Potency [5] 418 nM | Potency [6] 526 nM | Potency [7] 235 nM | Potency [8] 209 nM
-1.93: Z-AUC ([9]; measured here: PEO4 Z-AUC)
-2.15: Z-AUC [9, 11]
inactive: Z-AUC [9] -1.5

OCCCNc1cc(-c2ccnc(Nc3cccc(Cl)c3)n2)ccn1
-1.57: z-score ([10]; TFE3-RCC UOK109 viability, measured here: UOK109 Z-AUC)
active: Potency [1] 23.5 nM | Potency [2] 41.8 nM | Potency [3] 37.2 nM | Potency [4] 16.6 nM | Potency [5] 187 nM | Potency [6] 235 nM | Potency [7] 52.6 nM | Potency [8] 93.5 nM | Potency ([10]; TFE3-RCC UOK109 viability, active = Z-AUC below -0.8 in all three lines) 209 nM
-0.939: z-score ([10]; TFE3-RCC viability, measured here: UOK124 Z-AUC)
-2.05: z-score ([10]; TFE3-RCC viability, measured here: UOK145 Z-AUC)
